Data on twelve compounds can be found in PubChem BioAssay (NCATS).

Values without a mark were called inactive. Records with an inconclusive call do not appear. Activity calls are given as the source filed them. Unless noted, the call rests on the fitted dose curve; in most records, active means well fitted curve in the direction sought with a large enough effect; inconclusive means small, poorly fitted or top-dose-only effect, or another doubt; inactive means no such curve, though single readings can be large; an effect the other way counts as inactive or inconclusive. Where only a bound is given, the exact number is not on record here.

A short description of assay [1]: AP1 Signaling Pathway (AID 357; active means well fitted curve in either direction with a large enough effect, not every such curve was filed as active;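 further: ME-180 reporter cells stimulated with EGF at its EC50 level; on the % scale 0 is the no-effect control and ±100 the full control effect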). The settings on record: ME-180 (cervical carcinoma) AP-1-bla reporter, EGF-induced, beta-lactamase ratio, 5 h; at 17.2 µM (top of the series) unless noted. A digest of the protocol: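 In this screen, ME-180 cells in Opti-MEM with 0.5% dialyzed FBS received EC50 EGF and compound titrations for 5 h. AP-1 reporter beta-lactamase was detected via CCF4 ratio, giving AC50 for positive and negative modulators.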

Assay [2] deals with Glucocorticoid receptor (Homo sapiens) (UniProt P04150). Kind of assay: GR-GFP Redistribution (AID 450;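 active means compounds whose dose series gives a full or clear partial fitted curve of increased nuclear translocation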; further: potency means the concentration at half of the fitted maximal effect). The settings on record: U2OS GR-GFP nuclear translocation, laser cytometry, 2 h.
Chain of Glucocorticoid receptor (Homo sapiens) (P04150 whole entry, looked up): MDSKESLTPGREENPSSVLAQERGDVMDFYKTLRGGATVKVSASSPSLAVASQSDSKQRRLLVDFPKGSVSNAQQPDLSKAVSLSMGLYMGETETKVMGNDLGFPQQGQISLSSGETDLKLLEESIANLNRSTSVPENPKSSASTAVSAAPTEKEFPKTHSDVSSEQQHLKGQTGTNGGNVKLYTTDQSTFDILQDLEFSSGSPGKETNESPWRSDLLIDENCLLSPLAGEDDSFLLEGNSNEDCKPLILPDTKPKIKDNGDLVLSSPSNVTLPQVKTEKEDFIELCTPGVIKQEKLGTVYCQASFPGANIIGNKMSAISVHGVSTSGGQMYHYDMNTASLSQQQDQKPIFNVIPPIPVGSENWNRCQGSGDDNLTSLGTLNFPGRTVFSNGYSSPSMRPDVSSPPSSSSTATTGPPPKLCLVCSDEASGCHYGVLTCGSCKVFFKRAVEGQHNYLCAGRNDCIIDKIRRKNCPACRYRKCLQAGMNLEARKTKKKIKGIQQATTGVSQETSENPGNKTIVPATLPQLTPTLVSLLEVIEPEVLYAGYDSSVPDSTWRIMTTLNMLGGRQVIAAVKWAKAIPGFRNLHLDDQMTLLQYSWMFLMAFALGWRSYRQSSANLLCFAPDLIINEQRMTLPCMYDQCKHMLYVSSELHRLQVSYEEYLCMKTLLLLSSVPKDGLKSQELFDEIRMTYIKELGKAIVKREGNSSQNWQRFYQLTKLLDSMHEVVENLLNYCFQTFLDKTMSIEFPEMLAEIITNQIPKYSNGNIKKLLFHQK
Assay [3] shares this target. Kind of assay: GR-EFC Redistribution (AID 451; calls by dose curve; further: potency means the concentration at half of the fitted maximal effect). The settings on record: CHO-K1 GR-EFC translocation, beta-gal luminescence, 2 h. In a few lines:
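Translocation of GR-ED fusion to nuclear EA restores b-gal, read by luminescence after 1 h room-temperature detection. Engineered CHO-K1 biosensor cells, 1,000/well, exposed 2 h at 37 C to titrations up to 46 uM final.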

Assay [4] addresses Mitogen-activated protein kinase 10 (Mus musculus) (UniProt Q61831). Kind of assay: JNK3 AlphaScreen Assay (AID 530; active means well fitted curve in either direction with a large enough effect, not every such curve was filed as active;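 further: kinase came from lysate of stimulated human HepG2 cells; signal reports phosphorylation of biotinylated GST-cJun 1-79 at Ser73 with 10 µM ATP; on the % scale 0 is the no-effect control and ±100 the full control effect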). A digest of the protocol: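 Compound titrations were preincubated 15 minutes at room temperature with substrate, antibody and pre-activated JNK3-containing HepG2 lysate. Reactions were started with 10 uM ATP and stopped with EDTA-containing bead buffer for AlphaScreen detection.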

The target in assay [5] is 3',5'-cyclic-AMP phosphodiesterase 4B (Homo sapiens) (UniProt Q07343). Put plainly: qHTS Assay for Inhibitors of PDE-IV (AID 607; active means well fitted activation curve with a large enough effect in the main read-out, with a control signal flat, not every such curve was filed as active; further: % of control where 0% means no effect). In a few lines: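 Live HEK293 cells with a modified cyclic nucleotide-gated (CNG) channel report intracellular cAMP via membrane-potential dye fluorescence (ex 535/em 590 nm). Endogenous PDE-IV was targeted. Compounds were tested at up to 22.9 uM final; RO 20-1724 100 uM served as control.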
Chain of 3',5'-cyclic-AMP phosphodiesterase 4B (Homo sapiens) (Q07343 whole entry, looked up): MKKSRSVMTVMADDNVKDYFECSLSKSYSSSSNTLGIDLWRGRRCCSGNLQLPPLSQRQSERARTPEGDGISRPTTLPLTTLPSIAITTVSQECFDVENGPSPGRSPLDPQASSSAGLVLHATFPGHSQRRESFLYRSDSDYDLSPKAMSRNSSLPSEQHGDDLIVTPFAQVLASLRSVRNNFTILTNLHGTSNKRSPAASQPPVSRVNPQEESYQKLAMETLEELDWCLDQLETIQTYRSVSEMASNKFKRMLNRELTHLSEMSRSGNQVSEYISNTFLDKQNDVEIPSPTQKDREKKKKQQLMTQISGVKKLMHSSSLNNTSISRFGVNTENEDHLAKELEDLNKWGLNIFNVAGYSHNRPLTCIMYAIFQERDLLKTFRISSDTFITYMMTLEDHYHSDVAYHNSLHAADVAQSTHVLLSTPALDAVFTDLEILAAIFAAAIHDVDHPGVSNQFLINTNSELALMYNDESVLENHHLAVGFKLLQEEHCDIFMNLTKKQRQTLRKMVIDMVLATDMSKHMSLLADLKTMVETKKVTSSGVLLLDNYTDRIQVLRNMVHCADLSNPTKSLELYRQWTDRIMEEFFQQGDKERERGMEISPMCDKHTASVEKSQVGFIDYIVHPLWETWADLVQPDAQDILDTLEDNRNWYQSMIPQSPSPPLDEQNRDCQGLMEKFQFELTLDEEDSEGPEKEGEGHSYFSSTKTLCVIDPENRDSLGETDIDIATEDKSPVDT

The target in assay [6] is Guanine nucleotide-binding protein G(i) subunit alpha-1 (Homo sapiens) (UniProt P63096). Put plainly: qHTS Assay for Inhibitors of RGS12 GoLoco Motif Activity (Green Fluorophore) (AID 879).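 Further: 0% = labeled peptide with Gαi1 and full inhibition = labeled peptide alone without protein; negative values mean loss of peptide binding seen as reduced polarization.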 In a few lines:
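Fluorescence polarization assay: 50 nM Gαi1 with 10 nM FITC-labeled RGS12 GoLoco peptide in 10 mM Tris pH 7.5, 150 mM NaCl, 0.1 mM GDP, 0.05% NP40, 10 min at room temperature with compound.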

Assay [7] deals with Cytochrome P450 2C19 (Homo sapiens) (UniProt P33261). Kind of assay: qHTS Assay for Inhibitors and Substrates of Cytochrome P450 2C19 (AID 899). Further: nearly all actives have a fitted effect of over 60% in size. Further: potency means the concentration at half of the fitted maximal effect. A digest of the protocol: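 Reactions contain 5nM enzyme, 10uM Luciferin-H EGE (KM) and 50mM KPO4; compound preincubates 10 min at 37C, NADPH regeneration starts turnover for 60 min. Luminescence after detection reagent gives activity.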
Chain of Cytochrome P450 2C19 (Homo sapiens) (P33261 whole entry, looked up): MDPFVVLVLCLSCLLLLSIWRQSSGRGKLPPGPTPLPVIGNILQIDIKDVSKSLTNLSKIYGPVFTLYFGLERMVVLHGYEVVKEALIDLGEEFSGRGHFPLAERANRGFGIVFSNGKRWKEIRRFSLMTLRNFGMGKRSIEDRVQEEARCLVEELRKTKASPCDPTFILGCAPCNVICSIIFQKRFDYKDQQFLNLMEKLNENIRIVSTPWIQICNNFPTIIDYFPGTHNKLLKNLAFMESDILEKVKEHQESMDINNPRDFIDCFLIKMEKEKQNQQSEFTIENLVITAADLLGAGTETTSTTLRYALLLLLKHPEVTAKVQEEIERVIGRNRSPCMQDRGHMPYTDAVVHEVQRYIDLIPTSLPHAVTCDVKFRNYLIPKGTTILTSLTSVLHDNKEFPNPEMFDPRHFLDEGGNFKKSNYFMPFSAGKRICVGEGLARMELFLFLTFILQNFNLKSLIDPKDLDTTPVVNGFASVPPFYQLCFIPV

The target of assay [8] is Pyruvate kinase PKM (Homo sapiens) (UniProt P14618). Put plainly: qHTS Assay for Activators of Human Muscle Pyruvate Kinase (AID 954; active means well fitted curve in the direction sought with a large enough effect, not every such curve was filed as active;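 further: 0% = uninhibited enzyme and -100% = no enzyme or full thiadiazolimine inhibition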). In a few lines:
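Enzyme was run at intermediate activity so both inhibitors and activators could be detected. ATP formed from ADP and PEP by 0.1 nM human PKM2 during a 1 h room-temperature incubation was quantified by coupled luciferase luminescence.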

In assay [9] the target is Alpha-galactosidase (Coffea arabica) (UniProt Q42656). Put plainly: Counterscreen for Glucocerebrosidase Inhibitors: qHTS Assay for Coffee Bean alpha-Galactosidase at pH 4.5 (AID 957).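 Further: plate controls were enzyme alone for no effect and no enzyme for full effect.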 In a few lines:
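Coffee bean alpha-galactosidase 2 nM, substrate 4-MU-alpha-Gal 80 uM, pH 4.5 citrate/Tween-20, 20 min RT. Cpd titration 0.7 nM–77 uM. Stop pH 10, fluorescence 365/440 nm; Hill-equation AC50.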

The target of assay [10] is Alpha-galactosidase A (Homo sapiens) (UniProt P06280). Put plainly: Counterscreen for Glucocerebrosidase Inhibitors: qHTS Assay for Human alpha-Galactosidase at pH 4.5 (AID 992). Further: 0% is about no effect. In a few lines: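 Read-out is 4-methylumbelliferone fluorescence (365 nm excitation, 440 nm emission) after a pH 10 NaOH/glycine stop. Reactions held 2 nM enzyme and 80 uM substrate at pH 4.5 for 20 min at room temperature.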
Chain of Alpha-galactosidase A (Homo sapiens) (P06280 whole entry, looked up): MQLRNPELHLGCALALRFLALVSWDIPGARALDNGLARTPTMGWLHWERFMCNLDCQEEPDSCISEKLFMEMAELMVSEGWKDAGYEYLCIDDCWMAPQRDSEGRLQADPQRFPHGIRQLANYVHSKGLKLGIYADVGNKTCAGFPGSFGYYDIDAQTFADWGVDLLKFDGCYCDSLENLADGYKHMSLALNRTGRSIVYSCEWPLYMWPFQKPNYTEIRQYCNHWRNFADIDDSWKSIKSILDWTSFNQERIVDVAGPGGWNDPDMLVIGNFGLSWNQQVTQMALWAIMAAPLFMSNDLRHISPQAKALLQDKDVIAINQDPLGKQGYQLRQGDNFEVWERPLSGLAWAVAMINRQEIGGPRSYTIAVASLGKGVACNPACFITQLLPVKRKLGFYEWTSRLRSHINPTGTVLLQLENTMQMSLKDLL

Assay [11] concerns the target alpha-glucosidase (Oryza sativa, rice) (UniProt Q653V4). Put plainly: Counterscreen for Glucocerebrosidase Inhibitors: qHTS Assay for Rice alpha-Glucosidase at pH 5.0 (AID 997).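 Further: 0% = full activity with enzyme and -100% = basal without enzyme.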 A digest of the protocol: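 Rice alpha-glucosidase (4 nM final) with 400 uM 4-methylumbelliferyl-alpha-D-glucopyranoside in citrate buffer pH 5.0, 20 min at room temperature, stopped at pH 10; fluorescence 365/440 nm, compounds 0.7 nM–77 uM, AC50 from Hill fits.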

Assay [12] concerns the target Alpha-galactosidase (Coffea arabica) (UniProt Q42656). Put plainly: Counterscreen for Glucocerebrosidase Inhibitors: qHTS Assay for Coffee Bean alpha-Galactosidase at pH 5.9 (AID 998).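 Further: plate controls were uninhibited enzyme for no effect and no-enzyme basal signal for full effect.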 In a few lines:
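Compounds were titrated from 0.7 nM to 77 uM against green coffee bean alpha-galactosidase (2 nM) using 80 uM fluorogenic 4-methylumbelliferyl substrate. After 20 min at room temperature, reactions were stopped at pH 10 and read by fluorescence.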

Assay [13] can be described thus: Stat Signaling Pathway (AID 446; active means well fitted curve in either direction with a large enough effect, not every such curve was filed as active;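 further: ME-180 cervical cancer cells given 40 pM IL-6 alongside compound; SIE-controlled beta-lactamase reporter measured as 460/530 nm FRET emission ratio; on the % scale 0 is the no-effect control and ±100 the full control effect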). In a few lines:
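IL-6/STAT signaling read in ME-180 cells via an SIE beta-lactamase reporter. Stimulus was 40 pM IL-6 (its AC50) for 5 hrs, so both activation and inhibition register.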

Assay [14] addresses Cytochrome P450 1A2 (Homo sapiens) (UniProt P05177). Kind of assay: p450-cyp1a2 (AID 410; calls by dose curve; further: potency means the concentration at half of the fitted maximal effect;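 on activity change, negative = inhibition: -100% = full effect of reference inhibitor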). In a few lines:
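Luminescent readout of luciferin formed from Luciferin-ME by human CYP1A2; data normalized against complete inhibition by 57 uM furafylline. Enzyme 20nM, substrate 100uM at Km, 100mM KPO4 buffer, 60 min reaction at room temperature.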

For assay [15], the target named is Cytochrome P450 3A4 (Homo sapiens) (UniProt P08684). Put plainly: qHTS Assay for Activators of Cytochrome P450 3A4 (AID 885). Further: nearly all actives have a fitted effect of over 65% in size. In a few lines: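 Quantitative HTS format: compounds preincubated with 20nM human CYP3A4 and Luciferin-PPXE substrate at KM, reaction started by NADPH regeneration, stopped after 60 min, luciferase luminescence read 20 min later.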
Assay [16] deals with Cytochrome P450 2C9 (Homo sapiens) (UniProt P11712). Put plainly: qHTS Assay for Inhibitors and Substrates of Cytochrome P450 2C9 (AID 883). Further: nearly all actives have a fitted effect of over 60% in size. Further: potency means the concentration at half of the fitted maximal effect. On activity change, negative = inhibition: on the % scale 0 is the no-effect control and ±100 the full control effect. In a few lines: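 Turnover of Luciferin-H (100uM, KM) by 10nM human CYP2C9 was measured over 60 min at 37C with NADPH regeneration; inhibitors and some substrates reduce luminescence. Data normalized to sulphaphenazole 57uM.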
Chain of Cytochrome P450 2C9 (Homo sapiens) (P11712 whole entry, looked up): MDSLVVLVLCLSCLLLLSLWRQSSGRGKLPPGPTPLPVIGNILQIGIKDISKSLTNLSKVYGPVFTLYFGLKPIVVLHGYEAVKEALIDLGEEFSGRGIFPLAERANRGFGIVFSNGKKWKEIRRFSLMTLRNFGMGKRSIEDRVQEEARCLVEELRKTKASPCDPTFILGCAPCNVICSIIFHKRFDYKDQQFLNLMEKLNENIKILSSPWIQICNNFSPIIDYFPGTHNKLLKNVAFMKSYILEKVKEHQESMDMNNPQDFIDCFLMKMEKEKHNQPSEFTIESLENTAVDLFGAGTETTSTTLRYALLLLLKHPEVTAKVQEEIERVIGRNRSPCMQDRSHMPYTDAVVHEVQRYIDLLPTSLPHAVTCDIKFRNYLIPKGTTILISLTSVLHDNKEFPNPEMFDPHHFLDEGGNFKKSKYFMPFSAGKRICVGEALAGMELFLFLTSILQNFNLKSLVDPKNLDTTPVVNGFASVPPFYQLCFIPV
In assay [17] the target is Cytochrome P450 2D6 (Homo sapiens) (UniProt P10635). Kind of assay: qHTS Assay for Inhibitors and Substrates of Cytochrome P450 2D6 (AID 891). Further: nearly all actives have a fitted effect of over 60% in size. Further: potency means the concentration at half of the fitted maximal effect. In a few lines: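 Human CYP2D6 (5 nM) with 30 uM Luciferin-ME EGE (at Km) in 100 mM KPO4, compound preincubated 10 min, then NADPH regeneration system for 60 min at room temperature. Luciferin read by luminescence; normalized to 1.43 uM quinidine.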
Chain of Cytochrome P450 2D6 (Homo sapiens) (P10635 whole entry, looked up): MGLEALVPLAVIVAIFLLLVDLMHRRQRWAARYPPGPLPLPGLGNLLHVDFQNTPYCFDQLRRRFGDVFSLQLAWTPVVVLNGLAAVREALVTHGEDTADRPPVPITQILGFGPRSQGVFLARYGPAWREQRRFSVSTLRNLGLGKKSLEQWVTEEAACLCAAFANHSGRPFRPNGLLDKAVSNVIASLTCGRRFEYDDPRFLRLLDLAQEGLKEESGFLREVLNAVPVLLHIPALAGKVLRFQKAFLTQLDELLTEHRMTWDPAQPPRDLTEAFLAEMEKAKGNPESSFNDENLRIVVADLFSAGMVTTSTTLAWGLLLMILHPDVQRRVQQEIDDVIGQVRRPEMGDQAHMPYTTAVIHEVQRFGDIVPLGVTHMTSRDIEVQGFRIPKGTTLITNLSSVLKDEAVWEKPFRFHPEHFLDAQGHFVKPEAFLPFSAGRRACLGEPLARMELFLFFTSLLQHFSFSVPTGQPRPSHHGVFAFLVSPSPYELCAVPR

Assay [18] addresses Muscarinic acetylcholine receptor M1 (Rattus norvegicus) (UniProt P08482). Put plainly: qHTS Assay for Antagonists of Acetylcholine Muscarinic M1 Receptor: Kinetic Measurement of Intracellular Calcium Response (AID 943). Further: potency means the concentration at half of the fitted maximal effect; nearly all actives have a fitted effect of over 75% in size. A digest of the protocol: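 Rat M1-CHO cells, 2000/well, overnight → Fluo-4 no-wash dye with probenecid, 1 h 37C → compound 10 min, room temp → basal read 6 s → carbachol EC80 (100 nM) → 4 min kinetic read; peak/basal.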

Assay [19] shares this target. Put plainly: qHTS Assay for Antagonists of Acetylcholine Muscarinic M1 Receptor: Measurement of IP-One Response (AID 944). Further: nearly all actives have a fitted effect of over 75% in size. In a few lines:
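M1-CHO (rat), 2000 cells/well, overnight recovery; cpd 10 min; carbachol EC80 (200 nM), 30 min, HEPES buffer + 50 mM LiCl pH 7.4; IP-One HTRF, Ex 337, Em 620/665 nm.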

Assay [20] deals with Pyruvate kinase (Leishmania mexicana) (UniProt Q27686). Put plainly: qHTS Validation Assay for Inhibitors of Leishmania Mexicana Pyruvate Kinase (AID 945).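 Further: 0% = DMSO only neutral control wells.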 In a few lines: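 qHTS eight-point titrations against 0.2 nM LmPYK (E451W) in imidazole buffer pH 7.2 with 0.5 mM PEP, 0.1 mM ADP; 1 h, room temperature. Readout: PKLight luminescence, normalized to neutral DMSO wells.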

Chain of Cytochrome P450 1A2 (Homo sapiens) (P05177 whole entry, looked up): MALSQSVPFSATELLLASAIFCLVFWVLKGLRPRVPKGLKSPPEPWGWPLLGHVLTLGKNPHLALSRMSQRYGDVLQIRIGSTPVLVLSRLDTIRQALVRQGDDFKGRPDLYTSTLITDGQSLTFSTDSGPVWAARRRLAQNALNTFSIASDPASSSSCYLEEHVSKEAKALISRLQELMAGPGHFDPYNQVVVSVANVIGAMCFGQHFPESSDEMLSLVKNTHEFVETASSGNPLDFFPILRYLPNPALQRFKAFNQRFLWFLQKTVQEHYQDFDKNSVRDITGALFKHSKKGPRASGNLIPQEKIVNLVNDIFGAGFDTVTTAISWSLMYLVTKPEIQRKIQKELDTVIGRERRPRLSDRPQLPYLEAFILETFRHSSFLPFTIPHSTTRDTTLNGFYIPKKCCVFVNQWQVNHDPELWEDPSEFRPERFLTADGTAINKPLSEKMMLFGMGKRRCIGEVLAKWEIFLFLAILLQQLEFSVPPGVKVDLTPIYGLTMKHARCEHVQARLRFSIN
Chain of Alpha-galactosidase (Coffea arabica) (Q42656 whole entry, looked up): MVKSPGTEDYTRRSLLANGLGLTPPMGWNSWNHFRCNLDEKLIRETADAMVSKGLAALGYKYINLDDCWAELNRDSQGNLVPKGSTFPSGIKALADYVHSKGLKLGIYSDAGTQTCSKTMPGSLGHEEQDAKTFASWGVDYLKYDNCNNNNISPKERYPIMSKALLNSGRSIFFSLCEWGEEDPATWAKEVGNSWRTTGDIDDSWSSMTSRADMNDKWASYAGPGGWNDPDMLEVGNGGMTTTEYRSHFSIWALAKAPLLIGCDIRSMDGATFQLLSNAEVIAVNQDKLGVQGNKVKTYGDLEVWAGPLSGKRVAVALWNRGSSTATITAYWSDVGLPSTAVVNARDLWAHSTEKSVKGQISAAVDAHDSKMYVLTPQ
Chain of Pyruvate kinase PKM (Homo sapiens) (P14618 whole entry, looked up): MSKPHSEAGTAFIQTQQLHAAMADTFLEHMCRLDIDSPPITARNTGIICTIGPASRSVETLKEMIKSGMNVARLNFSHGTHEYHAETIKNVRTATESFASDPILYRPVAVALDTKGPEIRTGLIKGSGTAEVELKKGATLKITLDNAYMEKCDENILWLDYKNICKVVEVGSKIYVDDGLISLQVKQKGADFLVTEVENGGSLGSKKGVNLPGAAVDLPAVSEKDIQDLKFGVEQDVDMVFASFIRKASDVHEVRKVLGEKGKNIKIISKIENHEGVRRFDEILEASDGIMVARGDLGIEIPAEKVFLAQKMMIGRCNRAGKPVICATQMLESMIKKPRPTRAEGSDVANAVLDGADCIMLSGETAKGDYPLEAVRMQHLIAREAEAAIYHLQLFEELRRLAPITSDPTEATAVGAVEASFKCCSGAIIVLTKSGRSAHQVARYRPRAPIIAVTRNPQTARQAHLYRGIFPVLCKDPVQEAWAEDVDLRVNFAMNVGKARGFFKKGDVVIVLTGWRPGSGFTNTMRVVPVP

With `C=C(C)[C@H]1Cc2c(ccc3c2O[C@H]2COc4cc(OC)c(OC)cc4[C@@H]2C3=O)O1`, the activity change, negative = inhibition in assay [1] was 7.51% [at 38 µM]. Besides, the Potency in assay [2] was more than 46 µM; in [3] it was more than 46 µM; in assay [7] it was 2.51 µM (active). Besides, the compound was called inactive in assay [4], in assay [5], in assay [8], in assay [9], in [10] and in assay [11]. Besides, the compound was called inactive in [12]. In addition, the Potency entry in [6] was “inactive”.
Consider `CCC(=NCCOc1ccc(Cl)cc1)c1c(O)n(C)c(=O)n(C)c1=O`, for which the activity change, negative = inhibition in assay [1] was -1.65%. In addition, in assay [13], the compound was classed as inactive. Moreover, the Potency in assay [2] was more than 20.6 µM.
In the case of `CCCc1cc2c(n1CCO)C(C)C1CN(C(=O)c3ccccc3)C(C)(C(=O)OC)C21` (stereo not drawn), the Potency entry in assay [14] and in [15] was “inactive” each time. Besides, the call in assay [4] and in assay [5] was inactive.
As for `COc1cc2c(cc1OC)[C@]13CCN4CC5=CCO[C@@H]6CC(=O)N2[C@@H]1[C@H]6[C@@H]5C[C@H]43`, the Potency entry in assay [14], in [16], in assay [17] and in [7] was “inactive” throughout.
For the compound `C[C@@]12CC[C@H](O)C[C@@H]1CC[C@H]1[C@H]2C[C@@H](O)[C@]2(C)[C@@H](C3=CC(=O)OC3)CC[C@@]12O`, the Potency entry in assay [14], in assay [16], in assay [17] and in [7] was “inactive” throughout. The Potency in assay [2] and in [3] was more than 46 µM throughout. In assay [4], the outcome was inactive.
On to `c1cc2c(cc1[C@H]1OC[C@H]3[C@@H]1CO[C@H]3c1ccc3c(c1)OCO3)OCO2`, for which the Potency is 2 µM (active) in [14]; more than 46 µM in [2]; more than 46 µM in assay [3]; 3.98 µM (active) in [16]; 15.8 µM (active) in assay [17]; 3.16 µM (active) in [7]. Moreover, in assay [5], the result was inactive.
For the compound `C[C@H]1CC[C@]2(NC1)O[C@@H]1C[C@@H]3[C@@H]4CC=C5C[C@H](O)CC[C@@]5(C)[C@H]4CC[C@@]3(C)[C@H]1[C@@H]2C`, the Potency entry in [14], in assay [16], in assay [17] and in assay [7] was “inactive” each time. Besides, the Potency in [2] and in assay [3] was more than 46 µM in each case. The outcome in assay [4] was inactive.
For `C=CCCN1C[C@@H]2C[C@H](C1)c1cccc(=O)n1C2`, the Potency entry in assay [14], in [16], in [17] and in assay [7] was “inactive” in each case. The Potency in assay [2] and in assay [3] was more than 46 µM each time. The compound was called inactive in assay [4].
For the compound `CCCCCCCCCCCCCC(=O)O[C@H]1[C@@H](C)[C@@]2(O)[C@@H](C=C(CO)C[C@]3(O)C(=O)C(C)=C[C@@H]23)C2C(C)(C)[C@]21OC(C)=O` (stereo partly drawn), the Potency result in assay [14], in assay [6], in assay [15], in [19] and in [20] was “inactive” throughout. Further, the Potency in assay [2] was more than 46 µM; in assay [3], more than 46 µM; in assay [18], 0.02 µM (active). The outcome in assay [8], in assay [9], in assay [10] and in assay [11] was inactive.
As to `CC(=O)N1C[C@@H]2C[C@H](C1)c1cccc(=O)n1C2`, the Potency result in [14], in assay [16], in [17] and in [7] was “inactive” in each case. The Potency in assay [2] and in [3] was more than 46 µM each time. Also, the outcome in [5] was inactive.
As to `CC[C@@H]1CN2CC[C@@H]1C[C@H]2[C@@H](O)c1ccnc2ccc(OC)cc12`, the Potency entry in [14], in assay [16] and in [7] was “inactive” in each case. Moreover, the results for the Potency in assay [2], in assay [3] and in assay [17] were more than 46 µM, more than 46 µM and 0.0016 µM (active), respectively. For the same compound, the result in assay [4] was inactive.
`C=C[C@@H]1CN2CC[C@H]1C[C@H]2[C@@H](O)c1ccnc2ccccc12`: the Potency entry in [14], in assay [16] and in assay [7] was “inactive” throughout. Further, the Potency in [2] is more than 46 µM; in [3], more than 46 µM; in assay [17], 0.1 µM (active).
